Screening results (PubChem BioAssay)
Shown are actives, neighbours in structure and some others; about 1.3% of the full set was active somewhere.
A1 inh – inhibitors of the anti-apoptotic protein A1, read as caspase activation. MEF A1-2A-BIM cells, Caspase-Glo 3/7 luminescence, 3 h; percent of clofoctol response, vehicle zero. caspase activation, % (no concentration beside the values). 0.066% of 330,000 active;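 active means over half of replicate activation scores above 10%, or exactly half above 10 with the replicate mean above 10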
Beta2AR agonist – human beta-2 adrenergic receptor agonism by FAP; Am2.2-beta2AR cells, FAP receptor internalization, flow cytometry; response, % (test concentration not listed); 0.43% of 340,000 active;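 active means response above a set limit, near 3 SD of response in nonfluorescent compounds, cut at about 42% in these data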
NTR1 ag – agonists of human neurotensin receptor NTR1. activation, % at 20 µM. P30989. AID 493036. 0.17% of 330,000 active. NTR1-U2OS beta-arrestin-GFP spot imaging, agonist mode;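 active means activation at or above 40% of the spot to cytoplasm intensity ratio, with at least 20 cells analyzed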
VLA-4 inh – inhibition in a human VLA-4 binding assay | P13612 | VLA-4 expressing cells, ligand binding flow cytometry | inhibition, % (about 7 µM as worked out from the volumes in the protocol) | 0.2% of 330,000 active | AID 2557; in the data active means inhibition above about 50%
Target sequence (P13612 whole entry, looked up): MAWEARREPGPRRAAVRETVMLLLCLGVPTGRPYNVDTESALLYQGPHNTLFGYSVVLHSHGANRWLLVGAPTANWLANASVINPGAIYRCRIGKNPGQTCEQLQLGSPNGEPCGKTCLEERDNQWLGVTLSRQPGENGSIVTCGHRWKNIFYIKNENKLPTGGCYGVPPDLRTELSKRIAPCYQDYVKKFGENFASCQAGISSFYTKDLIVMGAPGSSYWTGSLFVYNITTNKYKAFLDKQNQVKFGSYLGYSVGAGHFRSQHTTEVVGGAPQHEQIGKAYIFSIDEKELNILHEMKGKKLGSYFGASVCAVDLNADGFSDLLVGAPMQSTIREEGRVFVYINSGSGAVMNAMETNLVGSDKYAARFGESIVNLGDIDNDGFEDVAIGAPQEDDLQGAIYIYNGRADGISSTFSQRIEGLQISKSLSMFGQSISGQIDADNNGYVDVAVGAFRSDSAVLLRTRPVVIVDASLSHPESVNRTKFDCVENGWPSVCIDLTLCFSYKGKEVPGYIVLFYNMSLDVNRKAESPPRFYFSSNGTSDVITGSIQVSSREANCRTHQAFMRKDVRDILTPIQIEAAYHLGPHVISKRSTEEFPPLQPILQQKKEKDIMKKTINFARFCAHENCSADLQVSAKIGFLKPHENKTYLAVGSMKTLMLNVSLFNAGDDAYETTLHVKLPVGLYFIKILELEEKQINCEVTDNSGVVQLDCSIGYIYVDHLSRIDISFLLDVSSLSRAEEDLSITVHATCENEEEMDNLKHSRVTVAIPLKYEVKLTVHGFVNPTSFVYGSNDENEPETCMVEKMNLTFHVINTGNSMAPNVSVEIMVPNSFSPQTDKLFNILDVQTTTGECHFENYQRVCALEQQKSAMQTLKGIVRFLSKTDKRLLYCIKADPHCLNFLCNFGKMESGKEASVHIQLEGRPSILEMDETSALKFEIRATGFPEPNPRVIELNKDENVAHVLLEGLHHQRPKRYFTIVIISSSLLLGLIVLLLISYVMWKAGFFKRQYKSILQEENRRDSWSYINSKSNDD
GRK2 inh – human GRK2 inhibition via aptamer displacement. AID 488847. bead flow cytometry, FAM-aptamer displacement from GRK2. P25098. inhibition of aptamer binding, % at 10 µM. 0.59% of 330,000 active;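 active means inhibition of aptamer binding above 40%, roughly 3 SD of noise, on plates passing a quality check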;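 further: median bead fluorescence of bound FAM aptamer so fluorescent compounds give negative values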
GRK2 inh confirm – human GRK2 inhibition confirmation, cherry pick 1; shares compounds with GRK2 inh; AID 504451; aptamer displacement, % at 10 µM; bead-bound GRK2, FAM-aptamer displacement, flow cytometry; 4% of 2,000 active;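 active means aptamer displacement above 40%, near three times the noise of non-fluorescent compounds, on plates passing quality checks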;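 further: negative values mostly reflect intrinsic compound fluorescence rather than true enhancement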
Aptamer quench 1 – fluorescent aptamer quenching in GRK2 counter-screen dose response; shares compounds with GRK2 inh; Fluorescent RNA aptamer beads, flow cytometry; hits give high values; fluorescence change (kMESF span), kMESF (concentration not given with the values); 110 tested, under 10 active;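 active means compounds whose bead fluorescence drops by more than 37 kMESF across the dose range, marking them as dye quenchers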
Aptamer quench SP – aptamer fluorescence quenching in GRK2 counter-screen; shares compounds with GRK2 inh; Carboxyfluorescein RNA aptamer on beads, flow cytometry quenching; hits give low values; fluorescence response (% of DMSO), % at 10 µM; 2,000 tested, under 10 active;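 active means compounds that quench the bead-bound fluorescent RNA probe, cutting fluorescence to under half of the solvent control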;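 further: counterscreen run without GRK2 so only probe quenching by compound is measured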
GRK2 confirm 2 – confirmation of human GRK2 inhibitors binding RNA aptamer site. shares compounds with GRK2 inh. bead-bound GRK2, FAM-aptamer displacement, flow cytometry. inhibition of aptamer binding, % at 10 µM. 360 tested, under 10 active;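 active means inhibition of aptamer binding above 40%, about triple the noise seen with nonglowing compounds, on plates passing quality control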;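 further: negative values mostly come from compounds that fluoresce themselves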
FAM quench SP – aptamer fluorescence quenching in GRK2 counter-screen | 360 tested, under 10 active | shares compounds with GRK2 inh | carboxyfluorescein RNA aptamer beads, flow cytometry quenching; hits give low values | fluorescence response vs DMSO, % at 10 µM;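 active means response vs DMSO under 50%, meaning signal dropped by over half, treated as fluorescence quencher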;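 further: labelled aptamer on streptavidin beads without GRK2 as a quench counter-screen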
Each line names hits and unclear results; the compound was inactive in the other large screens (follow-up assays come after a bar, where shown).

CCOC(=O)Cn1cc(C#N)c2cccc(CC)c21	none
COc1ccc(OCC(=O)Nc2ccc(S(=O)(=O)N3CCCCCC3)cc2)cc1	none
CCCCCCOc1ccc(N2C(=O)CC(N3CCN(C(=O)c4ccco4)CC3)C2=O)cc1 (stereo unspecified)	none
CSc1nc(C)c(C(=O)C[n+]2ccccc2)cc1C#N	GRK2 inh 94 | GRK2 inh confirm inactive | Aptamer quench SP inactive
c1ccc2c(c1)nc1n2CCN1CCN1CCCC1	none
O=C(O)C[C@H]1c2cc(C(F)(F)F)ccc2S(=O)(=O)N1Cc1ccccc1	none
C/C=C(\C)C(=O)Nc1cccc(C2=NOC3(C2)C[C@@H](C(N)=O)N(C(=O)c2ccccc2C(=O)c2ccccc2)C3)c1 (stereo partly specified)	none
CCC(CC)C(=O)OCC(=O)Nc1ccc(S(=O)(=O)N2CCOCC2)cc1OC	GRK2 inh 51 | GRK2 inh confirm inactive | Aptamer quench SP inactive
COc1ccc(OC)c2nc(-c3ccc4c(c3)OCO4)ccc12	GRK2 inh 42 | GRK2 confirm 2 inactive | FAM quench SP inactive
COc1ccccc1CNS(=O)(=O)c1ccc(N2CCCC2)cc1Br	none (no result: A1 inh, VLA-4 inh)
Cc1ccc(NC(=O)CS(=O)CC(=O)Nc2ccc(N3CCOCC3)cc2)cc1Cl (stereo unspecified)	GRK2 inh 70 (no result: NTR1 ag) | GRK2 inh confirm inactive | Aptamer quench SP inactive
CCN(CC)CCC(O)(c1ccc2c(c1)OCO2)c1cc(OC)c(OC)c(OC)c1 (stereo unspecified)	none (no result: A1 inh, NTR1 ag, VLA-4 inh, GRK2 inh)
COc1cccc(/C=C/C(=O)OCC(=O)NCCCc2ccccc2)c1OC	none
O=C(NC1CCCCC1)c1c2c(nc3ccccc13)CCC2	none | GRK2 confirm 2 inactive | FAM quench SP inactive
CC(=O)c1ccccc1NC(=O)C1CCCN(C(=O)c2ccc(Cl)cc2)C1 (stereo unspecified)	none
Cn1cc(C(=O)OCC2CCN(CCNS(C)(=O)=O)CC2)c2ccccc21	none | GRK2 inh confirm inactive | Aptamer quench SP inactive
CC1=C(/C=C/C(C)=C/C=C/C(C)=C/CO)C(C)(C)CCC1	GRK2 inh 86.0 | GRK2 inh confirm inactive | Aptamer quench SP inactive
CCCCNC(=S)NCC(c1ccccc1)c1c[nH]c2ccccc12 (stereo unspecified)	none
O=C(Nc1ccc(-c2cn3c(n2)SCC3)cc1)c1ccco1	none
CC(NC(=O)c1cc2ccccc2oc1=O)c1ccccc1 (stereo unspecified)	none
NC(=O)CC(NC(=O)c1cccc(Br)c1)c1ccc(N2CCC(Br)CC2)c([N+](=O)[O-])c1 (stereo unspecified)	A1 inh inconclusive
O=S(=O)(NC1CC(NS(=O)(=O)OCC(Cl)(Cl)Cl)C2CCCCC12)OCC(Cl)(Cl)Cl (stereo unspecified)	GRK2 inh 74 | GRK2 inh confirm inactive | Aptamer quench SP inactive
O=S(=O)(/N=S1\CC=CCN1S(=O)(=O)c1ccccc1)c1ccccc1 (stereo unspecified)	none (no result: A1 inh, NTR1 ag, VLA-4 inh, GRK2 inh)
CCc1ccc(NC(=O)COC(=O)/C=C/c2ccco2)cc1	GRK2 inh 70 | GRK2 inh confirm inactive | Aptamer quench SP inactive
O=C(O)COc1ccccc1C=NNC(=O)c1ccccc1NS(=O)(=O)c1cccs1	none
CC(=O)Nc1sc(N/N=C\c2ccc(O)cc2)nc1-c1cccs1	GRK2 inh 81 | GRK2 inh confirm inactive | Aptamer quench SP inactive
COc1ccc(S(=O)(=O)NCc2ccc3c(c2)OCO3)cc1C	GRK2 inh 71 | GRK2 inh confirm inactive | Aptamer quench SP inactive
COc1cccc(NC(=O)CCN2C(=O)c3cccc([N+](=O)[O-])c3C2=O)c1	none
Cc1cccc(OCC(=O)N(Cc2ccccc2)c2c(N)n(Cc3ccccc3)c(=O)[nH]c2=O)c1	none
COc1ccccc1CC(=O)N1CCN(C(=O)c2ccco2)CC1	none
c1coc(CNc2c3c(nc4ccccc24)CCC3)c1	none | GRK2 confirm 2 inactive | FAM quench SP inactive
O=C(NNc1cccc(Cl)c1)c1cccnc1Oc1ccccc1	none
Cc1cnnn1-c1ccc(C(=O)CCl)cc1	GRK2 inh 56 | GRK2 inh confirm inactive | Aptamer quench SP inactive
O=C(NCCCNc1ccc(C(F)(F)F)cc1[N+](=O)[O-])c1ccc(Cl)cc1	none
Cc1ccc(S(=O)(=O)N2[C@@H](c3ccc4c(c3)OCO4)C(C(=O)O)=C[C@H]2C(C)(C)C)cc1	none
COc1ccc(-c2nc(-c3ccc(NC(=O)c4ccc(Br)o4)cc3)no2)cc1OC	none
CC(C)(CNC(=O)CO/N=C1/C=C2CCC3C(C(O)C[C@@]4(C)C3CC[C@]4(O)C(=O)CO)[C@@]2(C)CC1)C(O)C(=O)O (stereo partly specified)	none
CSc1cccc(NC(=O)c2cc(S(=O)(=O)N3CCc4ccccc43)cn2C)c1	none
CC(CNc1ccccc1O)C(=O)O (stereo unspecified)	GRK2 inh 62.0 | GRK2 confirm 2 inactive | FAM quench SP inactive
CC(NC(=O)CCC(=O)Nc1ccccc1O)c1ccccc1 (stereo unspecified)	none
CCN(C(=O)C(C)N1C(=O)/C(=C/c2ccco2)SC1=S)C1CCS(=O)(=O)C1 (stereo unspecified)	GRK2 inh 42 | GRK2 inh confirm inactive | Aptamer quench SP inactive
Cc1cc(NC(=O)CCCn2nc(C)c([N+](=O)[O-])c2C)no1	GRK2 inh 51.0 | GRK2 inh confirm inactive | Aptamer quench SP inactive
CCOC(=O)CNC(=O)COc1coc(CN2CCN(Cc3ccccc3)CC2)cc1=O	none
COc1ccc(OC)c(N2C(=O)[C@@H]3C(c4ccccc4Cl)=NO[C@@H]3C2=O)c1	GRK2 inh 70 | GRK2 inh confirm 98 | Aptamer quench 1 inactive | Aptamer quench SP inactive
Cc1cc(C)c2nc(-c3ccccn3)cc(C(=O)Nc3ccc(S(=O)(=O)Nc4cc(C)on4)cc3)c2c1	none | GRK2 inh confirm inactive | Aptamer quench SP inactive
Fc1ccc(C2CCNCC2COc2ccc3c(c2)OCO3)cc1 (stereo unspecified)	none (no result: GRK2 inh)
Cc1ccc(-n2ncc(C(=O)O)c2C2CCN(C(=O)OC(C)(C)C)CC2)cc1	GRK2 inh 43 | GRK2 inh confirm inactive | Aptamer quench SP inactive
